Activity calls are given as the source filed them.
Key:
[1] = compound effects on lung adenocarcinoma cell viability – A549, calcein-AM fluorescence, 48 h, basal, profiling panel (AID 1162); conditions: higher = more signal
[2] = compound effects on differentiated 3T3-L1 adipocyte viability – cell-based, 3T3-L1 adipocytes, calcein-AM fluorescence, 48 h, basal, profiling panel (AID 1163); conditions: 3T3-L1 adipocytes viability, higher = more signal
[3] = compound effects on hepatocellular carcinoma cell viability – HepG2, calcein-AM fluorescence, 48 h, basal, profiling panel (AID 1164); conditions: higher = more signal
[4] = compound effects on multiple myeloma cell viability – MM1S, calcein-AM fluorescence, 48 h, basal, profiling panel (AID 1165); conditions: higher = more signal
[5] = calcein-AM signal in unstimulated myeloma cells – cell-based, calcein-AM fluorescence, 48 h, PK04 Diversity Set, profiling panel (AID 1166); conditions: RPMI8226 myeloma viability, higher = more signal;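 further: cells grown under basal conditions without added stimulus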
[6] = JC-1 mitochondrial signal, unstimulated HepG2 cells – cell-based, JC-1 fluorescence, 24 h, 100 nL compound, profiling panel (AID 1167); conditions: HepG2 mitochondrial potential, higher = more signal
[7] = JC-1 mitochondrial signal, unstimulated adipocytes – cell-based, JC-1 fluorescence, 3T3-L1 adipocytes, 24 h, 100 nL compound, profiling panel (AID 1168); conditions: JC-1 mitochondrial fluorescence, higher = more signal, called active from +8 up or from −8 down
[8] = JC-1 mitochondrial signal, unstimulated myeloma cells – cell-based, JC-1 fluorescence, RPMI8226, 24 h, 100 nL compound, profiling panel (AID 1169); conditions: JC-1 mitochondrial potential fluorescence, higher = more signal
[9] = JC-1 mitochondrial signal, unstimulated MM1S myeloma – cell-based, JC-1 fluorescence, 24 h, 100 nL compound, profiling panel (AID 1170); conditions: MM1S mitochondrial potential, higher = more signal
[10] = resazurin metabolic signal in A549 cells – cell-based, resazurin fluorescence, 24 h, PK04 Diversity Set, profiling panel (AID 1171); conditions: A549 viability, higher = more signal, called active from +8 up or from −8 down
Further: test concentration not given here.

Row | SMILES | z-score [1] | z-score [2] | z-score [3] | z-score [4] | z-score [5] | z-score [6] | z-score [7] | z-score [8] | z-score [9] | z-score [10]
1 | CCOC(=O)[C@H](CC(C)C)NC(=O)CCC1CC(OC(=O)NCc2cccc3ccccc23)CC2(CCCC(COC(=O)NCC3CCCCC3)O2)O1 (stereo not given in full) | -0.15 | 1.09 | -0.993 | -2.66 | -1.28 | 0.895 | -0.0758 (inactive) | 0.273 | -0.929 | 0.945 (inactive)
2 | C[C@@H](c1ccccc1)N1C(=O)[C@H]2[C@H]3[C@H](O)[C@H](O)CC(=NO[C@@H]4O[C@H](CO)[C@@H](O)[C@H](O)[C@H]4O)[C@H]3CC[C@H]2C1=O | -0.306 | 0.221 | -0.492 | 0.254 | -0.599 | -0.364 | -0.507 (inactive) | 0.0338 | -0.15 | -0.154 (inactive)
3 | COC(=O)[C@H](C)NC(=O)CCC1CC(OC(=O)NCc2cccc3ccccc23)CC2(CCCC(COC(=O)NCC(c3ccccc3)c3ccccc3)O2)O1 (stereo not given in full) | -0.101 | -0.294 | -0.618 | -3.41 | -1.22 | 1.21 | -0.0303 (inactive) | -0.125 | -0.493 | 2.23 (inactive)
4 | COC(=O)C=CCCc1coc(C=CCNC(=O)OC)n1 | -0.538 | 0.868 | -0.586 | 0.585 | -2.19 | 0.0672 | -0.944 (inactive) | 0.073 | 0.681 | -1.18 (inactive)
5 | CCC1=NOC(CCC2CC(OC(=O)NCc3cccc4c3OCO4)CC3(CCCC(COC(=O)NCCc4ccccc4OC)O3)O2)C1 (stereo not given) | -1.02 | 0.405 | -2.26 | -3.6 | -3.84 | 0.559 | -0.197 (inactive) | -0.77 | -2.17 | 0.492 (inactive)
6 | COc1cccc([C@H]2Oc3ccc(OC)cc3C(=NOC(C)CN3CCCCc4nc(C)c(C)cc43)[C@@H]2O)c1 (stereo not given in full) | 0.217 | -0.527 | 0.0117 | -1.02 | -0.836 | -0.108 | -0.832 (inactive) | -0.00251 | -0.144 | -0.565 (inactive)
7 | COC(=O)CC=C[C@@H](C)[C@@H](C=NO[C@H](C)c1cn([C@@H]2COC[C@H]2O)nn1)NS(=O)(=O)c1ccc(C)cc1 | 0.802 | -0.628 | 1.16 | 0.111 | 0.188 | -0.156 | 0.766 (inactive) | 0.556 | -1.25 | -1.14 (inactive)
8 | COc1cccc([C@H]2Oc3ccc(OC)cc3C(=NOC[C@@H](O)COCc3ccco3)[C@@H]2O)c1 | 0.451 | 0.558 | 0.819 | 0.667 | 0.414 | -0.959 | 0.461 (inactive) | 0.431 | -0.751 | -1.55 (inactive)
9 | C=C(C)C(=O)OCC1CN2[C@@H](CC[C@@H](C)[C@@H]2c2ccc(Br)cc2)C(=O)O1 (stereo not given in full) | -0.0348 | -0.518 | -0.442 | 0.151 | 0.0247 | 0.684 | -0.614 (inactive) | -0.863 | 0.169 | 0.789 (inactive)
10 | CO[C@H]1COC(=O)[C@H](C)NC(=O)CC=C[C@@H](C)[C@H](OC)COC(=O)[C@@H](OCc2ccccc2)C=C[C@@H]1C | 0.0192 | 0.0912 | 0.645 | -0.144 | -0.646 | 0.00399 | -0.29 (inactive) | -0.0466 | 0.474 | 0.703 (inactive)
11 | COC(=O)[C@H]1O[C@@H](c2c(OC)c(OC)c(C)c(OC)c2OC)[C@H](C)[C@@H](O)[C@H]1C | 1.2 | -0.302 | 0.825 | 1 | 1.36 | 0.438 | 0.61 (inactive) | -0.398 | -0.848 | -1.27 (inactive)
12 | CCOC(=O)[C@H](CC(C)C)NC(=O)CCC1CC(OC(=O)NCCc2ccc(F)cc2)CC2(CCCC(COC(=O)NCCC(C)C)O2)O1 (stereo not given in full) | -0.646 | 0.174 | 0.0995 | 0.773 | -0.479 | -0.488 | 0.152 (inactive) | 0.248 | -0.00687 | 0.0692 (inactive)
13 | O=C1OCCC=C1C(O)CCc1ccccc1 (stereo not given) | 0.0955 | -0.831 | -0.354 | -0.575 | 0.146 | -0.895 | -0.54 (inactive) | 0.0715 | -0.517 | -0.0147 (inactive)
14 | Cc1ccc(S(=O)(=O)N[C@H]2COC(=O)CC=C[C@H](C)[C@@H](NS(=O)(=O)c3ccc(C)cc3)COC(=O)CC=C[C@@H]2C)cc1 | -0.315 | 0.352 | -0.521 | 0.248 | -0.11 | 0.477 | -0.0603 (inactive) | 0.822 | 0.507 | 0.694 (inactive)
15 | Cn1c(=O)n2n(c1=O)[C@H]1[C@H](O)[C@@H]3O[C@@H]3C(=NOCc3ccccc3)[C@H]1CC2 | 0.102 | -0.48 | 0.316 | 0.0846 | -0.548 | -0.141 | -0.383 (inactive) | -0.0104 | -0.338 | -0.508 (inactive)
16 | CCOC(=O)NN=C1C[C@@H](O)[C@@H](O)[C@@H]2[C@@H]3C(=O)N(C(C)(C)C)C(=O)[C@@H]3CC[C@H]12 | 0.338 | -0.666 | 1.34 | 0.469 | 0.541 | 0.361 | 0.314 (inactive) | -0.252 | -1.59 | -0.974 (inactive)
17 | CC(C)CON=C1C[C@@H](O)[C@@H](O)[C@@H]2[C@@H]3C(=O)N(Cc4ccc5c(c4)OCO5)C(=O)[C@@H]3CC[C@H]12 | -0.223 | -0.503 | -0.479 | 0.119 | -1.15 | 0.174 | -0.589 (inactive) | 0.704 | -0.146 | 0.56 (inactive)
18 | CCOC(=O)NN=C1C[C@@H](O)[C@@H](O)[C@@H]2[C@@H]3C(=O)N([C@@H](C)c4ccccc4)C(=O)[C@@H]3CC[C@H]12 | -0.0339 | -0.584 | -0.102 | 0.136 | -0.177 | -0.39 | 0.29 (inactive) | 0.104 | -0.476 | -0.193 (inactive)
19 | CC(C)CON=C1[C@H]2CCn3c(=O)n(Cc4cc5c(cc4Cl)OCO5)c(=O)n3[C@H]2[C@H](O)[C@@H]2O[C@H]12 | -1.37 | 0.719 | -0.0623 | -0.053 | -0.62 | -0.0638 | -0.443 (inactive) | 0.207 | -0.354 | -0.647 (inactive)
20 | CC(C)=NO[C@H](C)c1cn([C@H](CO)Cc2ccccc2)nn1 | 0.373 | 0.232 | -0.121 | -0.0735 | -0.33 | -0.312 | -0.41 (inactive) | 0.155 | 1.11 | 0.268 (inactive)
21 | COc1cccc([C@H]2Oc3ccc(OC)cc3C(=NOC[C@@H](C)[C@H](OCc3ccccc3)C(C)C)[C@@H]2O)c1 | -0.956 | 0.488 | -0.744 | -0.596 | -2.12 | -3.51 | -0.65 (inactive) | -0.188 | 0.748 | 0.385 (inactive)
22 | CC(C)=CCCC(C)=CCON=C1C[C@@H](O)[C@@H](O)[C@@H]2[C@@H]3C(=O)N(Cc4ccccc4)C(=O)[C@@H]3CC[C@@H]12 | 0.123 | -0.827 | -1.45 | 0.732 | 0.107 | 0.786 | 0.199 (inactive) | -0.11 | -0.689 | 0.708 (inactive)
23 | Cc1cc2c(nc1C)CCCN2CC(O)CN1CCCc2nc(C)c(C)cc21 | -0.254 | -0.0412 | -0.949 | -0.0227 | 0.391 | 0.00162 | -0.414 (inactive) | -0.108 | 0.382 | 0.189 (inactive)
24 | COc1cc(O)c(C(=O)C=Cc2ccc3c(c2)OCO3)c(OC)c1 | -0.553 | 0.154 | -0.932 | -1.62 | -1.36 | -0.591 | -0.646 (inactive) | -0.23 | -0.533 | 0.0731 (inactive)
25 | C[C@H]1COC(=O)[C@@H]2CCCN2C(=O)[C@@H](C)COC(=O)[C@H](Cc2ccccc2)NC1=O | -0.398 | -0.501 | -0.501 | 0.119 | -0.364 | 0.278 | -0.906 (inactive) | -0.287 | -0.825 | 0.264 (inactive)

— PubChem BioAssay
